From PubChem BioAssay (Tox21) come the findings set out here.

A number with no mark means an inactive call. Records with an inconclusive call do not appear. The source made the active and inactive calls. Unless noted, the call rests on the fitted dose curve.

The target of assay [1] is Aryl hydrocarbon receptor (Homo sapiens) (UniProt P35869). In words: qHTS assay to identify small molecule that activate the aryl hydrocarbon receptor (AhR) signaling pathway (AID 743085; active means well fitted curve in the direction sought with a large enough effect in the repeat runs; an effect the other way counts as inactive or inconclusive;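 further: HG2L7.5c1 human HepG2 liver cells with stably integrated DRE-driven firefly reporter; nearly all actives have a fitted effect of over 15% in size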). An outline of the steps: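 Stably transfected human liver carcinoma cells (HG2L7.5c1; 20 DRE-firefly luciferase) were incubated 5 h, dosed, and kept 24 h at 37C. Agonism was scored from increased luciferase luminescence.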
Aryl hydrocarbon receptor (Homo sapiens), sequence (P35869 whole entry, looked up): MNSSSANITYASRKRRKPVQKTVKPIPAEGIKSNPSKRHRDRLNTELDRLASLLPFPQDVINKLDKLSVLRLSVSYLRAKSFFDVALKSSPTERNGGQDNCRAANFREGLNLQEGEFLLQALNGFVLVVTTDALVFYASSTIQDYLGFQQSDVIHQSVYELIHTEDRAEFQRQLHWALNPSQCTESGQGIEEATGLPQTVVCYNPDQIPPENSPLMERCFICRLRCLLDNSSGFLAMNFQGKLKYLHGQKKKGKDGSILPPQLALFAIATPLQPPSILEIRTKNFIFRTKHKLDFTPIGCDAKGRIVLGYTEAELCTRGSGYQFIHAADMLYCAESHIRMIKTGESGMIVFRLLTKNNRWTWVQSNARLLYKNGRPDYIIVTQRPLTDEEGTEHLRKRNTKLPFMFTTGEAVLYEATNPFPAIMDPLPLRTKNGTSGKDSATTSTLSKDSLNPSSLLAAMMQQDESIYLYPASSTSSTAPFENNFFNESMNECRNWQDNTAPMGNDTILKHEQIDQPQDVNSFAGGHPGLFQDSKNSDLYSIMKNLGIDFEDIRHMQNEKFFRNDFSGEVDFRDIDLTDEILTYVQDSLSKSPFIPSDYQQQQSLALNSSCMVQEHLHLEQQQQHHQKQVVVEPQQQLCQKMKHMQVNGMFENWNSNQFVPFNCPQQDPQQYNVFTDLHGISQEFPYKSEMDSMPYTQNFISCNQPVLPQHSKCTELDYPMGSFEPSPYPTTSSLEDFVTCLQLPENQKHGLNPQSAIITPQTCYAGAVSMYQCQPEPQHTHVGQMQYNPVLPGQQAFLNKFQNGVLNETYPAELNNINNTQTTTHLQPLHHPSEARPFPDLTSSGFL
(In general: qHTS replaces the single test concentration by a dilution series.)

Assay [2] in a line: qHTS assay to identify small molecule antagonists of the retinoic acid receptor (RAR) signaling pathway (AID 1159552; active means well fitted curve in the direction sought with a large enough effect in the repeat runs; an effect the other way counts as inactive or inconclusive; further: nearly all actives have a fitted effect of over 50% in size; further: potency means the concentration at half of the fitted maximal effect). An outline of the steps: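 Test chemicals and DMSO controls were pin-transferred onto C3RL4 cells a day after seeding; retinol (1 uM final) followed at once. Luminescent reporter output was quantified after 6 hr of co-incubation and 30 min with detection reagent.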

A short description of assay [3]: qHTS assay to identify small molecule agonists of the estrogen related receptor signaling pathway with the pleiotropic PPARgamma coactivator (PGC) from Tox21 10K library (AID 1224842; active means well fitted curve in the direction sought with a large enough effect in the repeat runs; an effect the other way counts as inactive or inconclusive; further: nearly all actives have a fitted effect of over 15% in size). An outline of the steps:
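PGC/ERR reporter cells (NTP line) were seeded 2,000 per well, rested 6 h at 37 C/5% CO2, then pin-dosed with compounds in DMSO for 18 h at 37 C; luciferase read by One-Glo luminescence after 30 min at room temperature.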

Assay [4] can be described thus: qHTS assay to identify small molecule agonists of the estrogen related receptor (ERR) signaling pathway from Tox21 library (AID 1224849). Further: nearly all actives have a fitted effect of over 15% in size. The settings on record: ERR reporter cell line, ONE-Glo luciferase, 18 h; at 92.4 µM (top of the series) unless noted. An outline of the steps:
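ERR reporter cell line (NTP) seeded, rested 6 h at 37 C/5% CO2, then pinned with Tox21 compounds in DMSO. After 18 h at 37 C, ONE-Glo luciferase luminescence was read following 30 min at room temperature.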

The nature of assay [5]: A CellTox Green Cytotoxicity Assay to monitor cytotoxicity in HEK293 cells - 0 hour (AID 1224869; active means well fitted curve in the direction sought with a large enough effect in the repeat runs; an effect the other way counts as inactive or inconclusive; further: nearly all actives have a fitted effect of over 50% in size). An outline of the steps: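 HEK293 cells premixed with CellTox Green dye were seeded at 600 cells/well and left 5 h at 37 C/5% CO2 before pin transfer of 23 nL compound in DMSO. Fluorescence from dye bound to dead-cell DNA was read during 40 h treatment.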
The nature of assay [6]: A CellTox Green Cytotoxicity Assay to monitor cytotoxicity in HepG2 cells - 0 hour (AID 1224882; active means well fitted curve in the direction sought with a large enough effect in the repeat runs; an effect the other way counts as inactive or inconclusive; further: nearly all actives have a fitted effect of over 35% in size). An outline of the steps:
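HepG2 cells were seeded together with the CellTox Green dye at 600 cells/well, left 5 h at 37 C/5% CO2, then given compounds in DMSO. Fluorescence from dye bound to dead-cell DNA was read repeatedly over 40 h of treatment at 37 C.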

Assay [7] can be described thus: qHTS assay to identify small molecule HDAC inhibitors (AID 1259364; active means well fitted curve in the direction sought with a large enough effect in the repeat runs; an effect the other way counts as inactive or inconclusive; further: top concentration of the series differs between compounds; nearly all actives have a fitted effect of over 45% in size). In short, it runs like this:
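Wild-type HCT-116 cells were plated overnight, exposed to compounds for 2 h at 37 °C, then given HDAC-Glo class I/II luminogenic reagent for 30 min at room temperature before luminescence was read.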

Assay [8] is described as follows: qHTS assay to identify small molecule agonists of the sonic hedgehog signaling (Shh) pathway (AID 1259368). Further: nearly all actives have a fitted effect of over 15% in size. In short, it runs like this: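 NIH/3T3-derived 3T3Gli1-Luc cells carrying a stably integrated Gli1 response element–firefly luciferase reporter were plated, left 4 hr at 37 C, then given compounds in DMSO for 24 hr. Luminescence was read 30 min after adding luciferase reagent.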

The nature of assay [9]: Caspase-3/7 induction in HepG2 cells by small molecules, qHTS assay (AID 1346978; active means well fitted curve in the direction sought with a large enough effect in the repeat runs; an effect the other way counts as inactive or inconclusive; further: nearly all actives have a fitted effect of over 15% in size). In short, it runs like this:
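Wild-type HepG2 cells (2,000/well) were settled 5 h at 37 C, 5% CO2, then exposed to compounds in DMSO for 17 h. Caspase-3/7 activity was read by luminescence 30 min after adding Caspase-Glo 3/7 reagent at room temperature.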

Assay [10] in a line: Caspase-3/7 induction in CHO-K1 cells by small molecules, qHTS assay (AID 1346980; active means well fitted curve in the direction sought with a large enough effect in the repeat runs; an effect the other way counts as inactive or inconclusive; further: nearly all actives have a fitted effect of over 15% in size). An outline of the steps: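 Wild-type cells were seeded at 1,500 per well and settled 5 hr at 37 C, 5% CO2, then exposed to DMSO-dissolved compounds for 17 hr. Caspase-Glo 3/7 reagent was added, and luminescence was read after 30min at room temperature.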
The target of assay [11] is Acetylcholinesterase (Homo sapiens) (UniProt P22303). In words: Acetylcholinesterase (AChE) small molecule antagonists: colormetric cell-based qHTS assay (AID 1347395). Further: nearly all actives have a fitted effect of over 30% in size. Further: potency means the concentration at half of the fitted maximal effect. In short, it runs like this: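 After overnight attachment at 37 C, SH-SY5Y cells get 30 min compound exposure; detection cocktail (acetylthiocholine, DTNB) then incubates 90 min at 37 C, and absorbance reflects AChE-generated thiocholine.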
Acetylcholinesterase (Homo sapiens), sequence (P22303 whole entry, looked up): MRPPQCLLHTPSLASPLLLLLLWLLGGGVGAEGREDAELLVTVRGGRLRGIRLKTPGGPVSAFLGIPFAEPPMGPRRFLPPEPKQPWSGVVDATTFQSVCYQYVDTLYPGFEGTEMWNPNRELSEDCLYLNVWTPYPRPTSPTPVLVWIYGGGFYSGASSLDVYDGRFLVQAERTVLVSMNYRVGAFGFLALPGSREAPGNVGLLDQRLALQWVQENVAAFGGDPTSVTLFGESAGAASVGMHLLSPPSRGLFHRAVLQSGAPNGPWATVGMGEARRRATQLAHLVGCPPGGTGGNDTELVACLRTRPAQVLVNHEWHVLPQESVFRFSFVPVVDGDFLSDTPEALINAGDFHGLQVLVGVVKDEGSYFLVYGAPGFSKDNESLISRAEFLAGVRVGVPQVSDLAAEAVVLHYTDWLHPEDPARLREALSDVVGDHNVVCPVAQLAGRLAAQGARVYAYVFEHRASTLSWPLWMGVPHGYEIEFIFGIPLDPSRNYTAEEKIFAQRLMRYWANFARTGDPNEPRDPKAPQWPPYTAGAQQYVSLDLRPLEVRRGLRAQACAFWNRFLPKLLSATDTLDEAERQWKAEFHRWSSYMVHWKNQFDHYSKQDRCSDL

The target is the same in assay [12]. In words: Acetylcholinesterase (AChE) small molecule antagonists: enzyme-based qHTS assay (AID 1347397). Further: nearly all actives have a fitted effect of over 55% in size. Further: potency means the concentration at half of the fitted maximal effect. Conditions: Potency: AChE enzyme activity inhibition; outcome: AChE enzyme activity inhibition. An outline of the steps: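 Recombinant human AChE, dispensed at 50 mU/mL, was preincubated with Tox21 10K compounds or DMSO vehicle for 30 min at room temperature. DTNB plus acetylthiocholine was then added, and thiocholine was measured colorimetrically after a further 10 min.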

Assay [13] has the same target. Nature of the assay: Acetylcholinesterase (AChE) small molecule antagonists: fluorescence cell-based qHTS assay (AID 1347398). Further: nearly all actives have a fitted effect of over 50% in size. Further: potency means the concentration at half of the fitted maximal effect. Conditions: Potency: AChE activity; outcome: AChE activity. In short, it runs like this: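 Human SH-SY5Y cells were plated overnight at 37 C, exposed to compound for 30 min at 37 C, 5% CO2, then given acetylthiocholine plus Thiolite Green for 40 min at room temperature; thiocholine fluorescence (Ex/Em 490/520 nm) reports endogenous AChE activity.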

The target of assay [14] is Aromatase (Homo sapiens) (UniProt P11511). Nature of the assay: qHTS assay to identify aromatase inhibitors (AID 743083; active means well fitted curve in the direction sought with a large enough effect in the repeat runs; an effect the other way counts as inactive or inconclusive; further: nearly all actives have a fitted effect of over 55% in size; further: potency means the concentration at half of the fitted maximal effect).
Aromatase (Homo sapiens), sequence (P11511 whole entry, looked up): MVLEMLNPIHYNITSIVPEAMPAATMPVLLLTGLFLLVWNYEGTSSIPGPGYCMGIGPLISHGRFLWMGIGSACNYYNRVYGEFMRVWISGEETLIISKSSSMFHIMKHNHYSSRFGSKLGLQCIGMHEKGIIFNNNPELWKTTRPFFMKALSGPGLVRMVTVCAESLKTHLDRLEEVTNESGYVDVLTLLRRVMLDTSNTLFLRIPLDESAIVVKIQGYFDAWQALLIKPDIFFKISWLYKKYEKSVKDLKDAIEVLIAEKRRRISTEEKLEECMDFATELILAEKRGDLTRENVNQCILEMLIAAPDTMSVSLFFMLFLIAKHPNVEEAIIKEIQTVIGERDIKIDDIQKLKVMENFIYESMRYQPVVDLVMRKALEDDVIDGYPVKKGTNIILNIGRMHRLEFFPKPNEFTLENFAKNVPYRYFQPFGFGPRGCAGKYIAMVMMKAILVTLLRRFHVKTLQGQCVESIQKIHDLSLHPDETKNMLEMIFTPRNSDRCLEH
The nature of assay [15]: qHTS assay to identify small molecule agonists of the estrogen related receptor (ERR) signaling pathway (AID 1224820; active means well fitted curve in the direction sought with a large enough effect in the repeat runs; an effect the other way counts as inactive or inconclusive). In short, it runs like this: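 Quantitative HTS of the LOPAC library used NTP ERR reporter cells treated 18 h at 37 C. Signal is luminescence after One-Glo addition and a 30 min room-temperature incubation.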
In assay [16] the test system is estrogen-related receptor alpha (ERRalpha) with PGC-1alpha coactivator, human. In words: qHTS assay to identify small molecule antagonists of the estrogen related receptor signaling pathway with the pleiotropic PPARgamma coactivator (PGC) (AID 1224821).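 Further: lower luminescence signal means antagonism of PGC/ERR signalling; nearly all actives have a fitted effect of over 50% in size.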 In short, it runs like this: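 Quantitative HTS for antagonism: PGC/ERR cells received compounds after 6 h attachment and were incubated 18 h at 37 C, with luminescence (One-Glo) as the endpoint.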

A short description of assay [17]: qHTS assay to identify small molecule antagonists of the estrogen related receptor signaling pathway with the pleiotropic PPARgamma coactivator (PGC) cell viability counter screen (AID 1224822; active means well fitted curve in the direction sought with a large enough effect in the repeat runs; an effect the other way counts as inactive or inconclusive;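 further: viability read after 17.5 h compound exposure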). In short, it runs like this: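 PGC/ERR cells were seeded at 2,000 cells/well, rested 6 h at 37 C/5% CO2, then given compounds in DMSO by pin tool and incubated 17.5 h at 37 C. Viability came from CellTiter-Fluor fluorescence after 30 min.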

Assay [18] deals with Acetylcholinesterase (Homo sapiens) (UniProt P22303). In words: Acetylcholinesterase (AChE) small molecule antagonists: enzyme-based qHTS assay with human liver microsomes (AID 1347399). Further: nearly all actives have a fitted effect of over 60% in size. Further: potency means the concentration at half of the fitted maximal effect. The settings on record: Potency: qHTS inhibition; outcome: qHTS inhibition. An outline of the steps:
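Recombinant human AChE (50 mU/mL in the enzyme mix) and human liver microsomes (0.25 mg/mL final) were preincubated with compound and NADPH (0.25 mg/mL final) for 30 min at 37 C. Acetylthiocholine/DTNB was then added; thiocholine was read colorimetrically after 10 min at room temperature.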
On the % scale 0 is the no-effect control and ±100 the full control effect.

Regarding `ClC1=C(Cl)[C@]2(Cl)[C@@H]3[C@@H](Cl)[C@H]4O[C@H]4[C@@H]3C1(Cl)C2(Cl)Cl`, the Potency result in [1], in assay [3], in [5], in assay [6], in [9] and in assay [11] was “inactive” each time. In addition, the Potency result in assay [12] and in [13] was “inactive” each time. For the same compound, the Potency in [2] is 68.6 µM (active). For the same compound, the activity change, positive = activation in assay [4] is -26.9%. Besides, the compound was classed as inactive in assay [7], in assay [8] and in assay [10].

For the compound `Nc1ccc([N+](=O)[O-])cc1`, the Potency entry in assay [14], in assay [15], in assay [16], in [17], in [5] and in assay [6] was “inactive” in each case. The Potency entry in assay [11], in assay [12], in assay [13] and in assay [18] was “inactive” throughout. Also, the activity change, positive = activation in assay [4] is -29.9%. Further, the compound was classed as inactive in [7], in [8] and in assay [10].

As for `CCCCC(CC)COC(=O)c1ccc(C(=O)OCC(CC)CCCC)cc1` (stereo not drawn), the Potency entry in [14], in assay [1], in assay [2], in [3], in [11] and in [12] was “inactive” in each case. Also, the Potency entry in assay [13] and in assay [18] was “inactive” each time. The activity change, positive = activation in assay [4] was 0.923%.

With `CCCCC(CC)COC(=O)CCCCC(=O)OCC(CC)CCCC` (stereo not drawn), the Potency result in assay [14], in assay [1], in assay [2], in assay [9], in assay [11] and in assay [12] was “inactive” in each case. Besides, the Potency result in assay [13] and in assay [18] was “inactive” throughout.

Regarding `COCCOC(=O)c1ccccc1C(=O)OCCOC`, the Potency entry in assay [14], in [1], in [2], in [9], in assay [11] and in assay [12] was “inactive” each time. Moreover, the Potency result in assay [13] and in assay [18] was “inactive” in each case.

On to `Cc1nnc2n1-c1sc(CCc3ccc(CC(C)C)cc3)cc1C(c1ccccc1Cl)=NC2C` (stereo not drawn), for which the Potency result in [1], in assay [3], in assay [5], in [6], in assay [11] and in [12] was “inactive” in each case. For the same compound, the Potency result in assay [13] and in assay [18] was “inactive” each time. In addition, in [2], the Potency is 33.5 µM (active). Moreover, in [4], the activity change, positive = activation was -59.4% [at 42.5 µM]. The call in assay [7], in assay [8] and in assay [10] was inactive.

Turning to `Cc1ccc(N(SC(F)(Cl)Cl)S(=O)(=O)N(C)C)cc1`, the values for the Potency in assay [14], in assay [2] and in [18] were 3.86 µM (active), 13.7 µM (active) and 71 µM (active), respectively. Besides, the Potency result in assay [1], in assay [3], in assay [5], in assay [6], in assay [9] and in assay [11] was “inactive” each time. In addition, the activity change, positive = activation in assay [4] is -74.2%. Also, the outcome in [7], in assay [8] and in assay [10] was inactive.

Turning to `CNC(=O)Oc1cc(C)c(SC)c(C)c1`, the Potency result in assay [6] and in assay [9] was “inactive” throughout. The call in [7], in assay [8] and in [10] was inactive. The Potency in [11] was 3.17 µM (active); in assay [12], 3.56 µM (active); in assay [13], 1.59 µM (active); in assay [18] it was 22.4 µM (active).

On to `ClC1=C(Cl)C(Cl)(Cl)C(Cl)=C1Cl`, for which the Potency entry in [2], in [9], in assay [11], in assay [12], in assay [13] and in [18] was “inactive” throughout.
